Most compounds without a hit are left out; they make up all but 5.8% or so of the library.
KB-3-1 tox: kills parental KB-3-1 adenocarcinoma cells; Potency, µM (titrated, usually from 46.1 µM), hits mostly cytotoxic; KB-3-1 viability, CellTiter-Glo ATP luminescence, 72 h; AID 1347075; actives 1.4% (n = 400,000); further: nearly all actives have a fitted effect of over 60% in size
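Cytotoxicity measured as CellTiter-Glo luminescence after 72 h at 37 C. Compound titrations were pinned onto drug-naive KB-3-1 parental adenocarcinoma cells grown in DMEM with 10% FBS, and normalized data fitted to concentration-response curves.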
MCF10A rereplic: inducers of DNA re-replication in MCF 10A breast cells. MCF 10A DNA re-replication, Hoechst nuclear intensity, 48 h. Potency, µM (series often up to 46.1 µM), hits mostly activators. actives 2.9% (n = 350,000); further: nearly all actives have a fitted effect of over 50% in size
SW480 rerep: DNA re-replication induction in SW480 cells; SW480 DNA re-replication, Hoechst DNA content imaging, 48 h; AID 624297; Potency, µM (highest dose often 46.1 µM), hits mostly activators; actives 1.8% (n = 340,000); further: nearly all actives have a fitted effect of over 55% in size
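Compounds, transferred as 23 nL by pin tool, were incubated with cells for 48 hr; DNA content per nucleus was then quantified by Hoechst staining and fluorescence plate imaging.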
12-LOX inh: inhibitors of human 12S-lipoxygenase ALOX12 | P18054 | purified 12hLO, xylenol orange hydroperoxide absorbance | Potency, µM (doses to about 108 µM), actives largely listed as inhibitors | actives 1.1% (n = 580,000) | AID 1671190
Target sequence (P18054 whole entry, looked up): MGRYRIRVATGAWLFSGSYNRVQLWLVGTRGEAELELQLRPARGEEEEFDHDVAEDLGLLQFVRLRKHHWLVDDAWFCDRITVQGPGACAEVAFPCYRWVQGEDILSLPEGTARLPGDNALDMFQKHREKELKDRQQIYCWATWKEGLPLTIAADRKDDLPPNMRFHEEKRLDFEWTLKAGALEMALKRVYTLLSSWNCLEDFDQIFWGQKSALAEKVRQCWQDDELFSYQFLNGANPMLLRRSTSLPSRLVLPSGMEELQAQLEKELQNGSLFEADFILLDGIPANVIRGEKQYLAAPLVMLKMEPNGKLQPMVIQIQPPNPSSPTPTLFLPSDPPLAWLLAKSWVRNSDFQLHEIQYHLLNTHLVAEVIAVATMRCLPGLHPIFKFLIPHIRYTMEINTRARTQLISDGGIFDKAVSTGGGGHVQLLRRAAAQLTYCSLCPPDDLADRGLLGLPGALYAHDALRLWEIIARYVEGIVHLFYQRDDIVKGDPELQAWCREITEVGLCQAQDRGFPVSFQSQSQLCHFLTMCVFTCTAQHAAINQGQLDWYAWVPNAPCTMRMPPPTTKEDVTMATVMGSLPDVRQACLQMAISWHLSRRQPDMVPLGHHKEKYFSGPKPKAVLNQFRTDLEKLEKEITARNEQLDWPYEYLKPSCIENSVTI
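Purified human 12hLO at 150 nM in 25 mM Hepes, 0.01% Triton X-100, pH 7.0, preincubated 15 min at room temperature with compound. Reaction started with 40 uM arachidonic acid, 30 min at room temperature. Hydroperoxide measured by Fe-xylenol orange, 573/405 nm absorbance ratio.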
PINK1 expr mod: PINK1 expression modulation. PINK1 immunofluorescence, high-content cytometry, 24 h. Potency, µM (series often up to 76.6 µM), usual class: activators. actives 0.2% (n = 410,000); active means well fitted activation curve with a large enough effect; inconclusive means small, poorly fitted or top-dose-only effect; cell line not stated here; further: nearly all actives have a fitted effect of over 65% in size
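Fluorescence from anti-PINK1 antibody, together with nuclear and cell stains, was scanned on a laser-scanning cytometer. Before staining, stable-line cells were incubated 24 hours with compounds at 5 concentrations; primary antibody 12 h at 10 degrees C.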
KB-V1 cytotox: KB-V1 MDR subline cytotoxicity | KB-V1 MDR cells viability, CellTiter-Glo, 72 h | Potency, µM (series often up to 46.1 µM), usual class: cytotoxic | actives 3.4% (n = 400,000); further: nearly all actives have a fitted effect of over 60% in size
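Compound-treated KB-V1 multidrug-resistant cells, 72 h, 37 degrees C; viability by CellTiter-Glo. Fitted qHTS curves give the values.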
Of the large screens only hits and unclear results are named; the others gave an inactive call; ! = a repeat was not active. Unless noted, the call rests on the fitted dose curve; in most records, active means well fitted curve in the direction sought with a large enough effect; inconclusive means small, poorly fitted or top-dose-only effect, or another doubt; inactive means no such curve, though single readings can be large; an effect the other way counts as inactive or inconclusive.

COc1ccc(NC(=O)Cn2cccc2-c2nc(-c3ccc4c(c3)OCO4)no2)cc1	none (no result: KB-3-1 tox, MCF10A rereplic, SW480 rerep, PINK1 expr mod, KB-V1 cytotox)
Cc1ccc(C(CC(=O)NC(C)C)c2cn(C)c3ccccc23)cc1 (centres undefined)	none (no result: KB-3-1 tox, MCF10A rereplic, SW480 rerep, PINK1 expr mod, KB-V1 cytotox)
CO/N=C(/CNC(=O)c1ccccc1Cl)c1ccc(Cl)cc1	KB-V1 cytotox 23µM
CSc1nc(N2CCOCC2)nc2ccc(C)cc12	MCF10A rereplic 21µM, SW480 rerep inconclusive
CCCCSc1nc2sc3c(c2c(=O)n1-c1ccccc1)CCN(C)C3	MCF10A rereplic inconclusive, 12-LOX inh inconclusive
Cn1cc(C(C[N+](=O)[O-])c2ccccc2)c2ccccc21 (centres undefined)	KB-3-1 tox inconclusive, MCF10A rereplic 13µM, SW480 rerep 10µM, KB-V1 cytotox inconclusive
COc1ccc2[nH]c(=O)c(CN(Cc3ccco3)Cc3nnnn3Cc3ccccc3)cc2c1	KB-V1 cytotox 7.31µM
COc1cccc(OCC(=O)c2ccc3c(c2)N(CCCC(=O)NCc2ccccc2)C(=O)CO3)c1	none (no result: KB-3-1 tox, MCF10A rereplic, SW480 rerep, PINK1 expr mod, KB-V1 cytotox)
CCOC(=O)c1ccc(NC(=O)Nc2ccon2)cc1	KB-3-1 tox 0.581µM, MCF10A rereplic 1.3µM, SW480 rerep inconclusive, KB-V1 cytotox inconclusive
CCOc1ccc(S(=O)(=O)N2CCN(C(C(=O)O)c3c[nH]c4ccccc34)CC2)cc1 (centres undefined)	none (no result: KB-3-1 tox, MCF10A rereplic, SW480 rerep, PINK1 expr mod, KB-V1 cytotox)
NC(=O)C1CCN(CC(=O)Nc2cccc(Cl)c2)CC1	none (no result: KB-3-1 tox, MCF10A rereplic, SW480 rerep, PINK1 expr mod, KB-V1 cytotox)
CC(NC(=O)C1(c2ccccc2)CC1)C12CC3CC(CC(C3)C1)C2 (centres undefined)	none (no result: KB-3-1 tox, MCF10A rereplic, SW480 rerep, PINK1 expr mod, KB-V1 cytotox)
Cc1ccc(CN(C)C(=O)NC(c2ccc3c(c2)OCCCO3)C(C)C)c(C)c1 (centres undefined)	none (no result: KB-3-1 tox, MCF10A rereplic, SW480 rerep, PINK1 expr mod, KB-V1 cytotox)
CC(=O)Nc1c(Cl)c(Cl)c2c(c1Cl)C(=O)c1cc(Cl)ccc1-2	KB-3-1 tox 21µM, 12-LOX inh inconclusive, PINK1 expr mod inconclusive, KB-V1 cytotox 15µM
COC(=O)CN=Cc1c(C)[nH]n(-c2ccccc2)c1=O	SW480 rerep inconclusive
Cc1cc(C(=O)OCC(=O)N(C)C2CCS(=O)(=O)C2)c(C)n1-c1ccccc1 (centres undefined)	none
Nc1nc(N)c2sc3nc(C(F)(F)F)cc(C(F)(F)F)c3c2n1	MCF10A rereplic inconclusive, KB-V1 cytotox 18µM
CCn1cc([N+](=O)[O-])c(C(=O)Nc2nc(-c3ccc(C)c(C)c3)c(C)s2)n1	MCF10A rereplic 8.2µM, SW480 rerep inconclusive, PINK1 expr mod 2.82µM
COc1ccc(-c2n[nH]c(=S)n2-c2ccc(Br)cc2)cc1OC	12-LOX inh 16µM
COC(=O)[C@]12CCCCC=C1N(Cc1ccccc1)C(=O)[C@H](CC(=O)NCC13CC4CC(CC(C4)C1)C3)C2	KB-3-1 tox inconclusive, 12-LOX inh inconclusive, KB-V1 cytotox inconclusive (no result: MCF10A rereplic, SW480 rerep)
COc1cccc(/C=C(/CC(=O)O)c2nc3ccccc3o2)c1	none (no result: KB-3-1 tox, MCF10A rereplic, SW480 rerep, PINK1 expr mod, KB-V1 cytotox)
Fc1ccc([C@@H]2CCNC[C@H]2COc2ccc3c(c2)OCO3)cc1	KB-3-1 tox inconclusive, MCF10A rereplic inconclusive, SW480 rerep inconclusive, 12-LOX inh inconclusive, KB-V1 cytotox 23µM!
Cc1ccc(OCC(=O)N2CCN(c3nnc(-c4ccccc4)c4ccccc34)CC2)cc1	KB-3-1 tox inconclusive, MCF10A rereplic inconclusive, SW480 rerep inconclusive, KB-V1 cytotox 4.11µM
O=C(N/N=C/c1cc(Cl)cc([N+](=O)[O-])c1O)NC12CC3CC(CC(C3)C1)C2	KB-3-1 tox inconclusive, MCF10A rereplic 18µM, 12-LOX inh inconclusive, PINK1 expr mod inconclusive, KB-V1 cytotox inconclusive
Cc1cccc(C2=NN(c3ccc(Br)cc3)[C@@H](C(=O)N3CCOC3=O)[C@@H]2c2ccc(F)cc2)c1	MCF10A rereplic inconclusive, SW480 rerep 9.2µM
COc1cc(N2CCCC2)c(OC)cc1/C=C(/C#N)c1ccc(Br)cc1	MCF10A rereplic 23.1µM
O=C(CSc1nnc(-c2ccc3c(c2)OCO3)n1-c1ccccc1)c1ccc(Cl)cc1	KB-V1 cytotox 16µM
Oc1ccc(Cl)cc1C1C=C(c2ccc3c(c2)OCO3)NC(c2ccc(C(F)(F)F)cc2)N1 (centres undefined)	KB-3-1 tox inconclusive (no result: MCF10A rereplic, SW480 rerep, 12-LOX inh)
COc1ccc2c(=O)c3c(=O)n(Cc4ccco4)c(-c4ccccc4)nc3oc2c1	12-LOX inh inconclusive, KB-V1 cytotox 4.6µM
N#Cc1nc(-c2cccc3ccccc23)oc1NCCN1CCOCC1	MCF10A rereplic 16µM, SW480 rerep inconclusive, 12-LOX inh inconclusive, PINK1 expr mod inconclusive
N#Cc1nc(COc2ccc(-c3ccccc3)cc2)oc1NCCCN1CCOCC1	KB-3-1 tox inconclusive, MCF10A rereplic 11µM, SW480 rerep inconclusive
Cc1cc(C)c(C(=O)/C=C/C=C/c2ccccc2)c(=O)[nH]1	MCF10A rereplic inconclusive, 12-LOX inh inconclusive
CCCC(=O)N1CCC2(CC1)CC(N(Cc1ccc(F)cc1)C1CC1)CCO2 (centres undefined)	none (no result: KB-3-1 tox, MCF10A rereplic, SW480 rerep, PINK1 expr mod, KB-V1 cytotox)
COc1ccc(NC(=O)C2(C)Cc3c(-c4ccc5c(c4)OCO5)ccnc3O2)cc1OC (centres undefined)	12-LOX inh inconclusive (no result: MCF10A rereplic, SW480 rerep)

Assay outcomes from PubChem.
